# Bioassay records deposited in PubChem BioAssay by Sanford-Burnham Center for Chemical Genomics.
# Only some compounds are listed: those with a hit (about 28% of all), similar ones and a draw of the others.
# Mac1 fbg enh – CD11b/CD18-fibrinogen binding enhancement. activation, % at 10 µM. K562 CD11b/CD18 adhesion to fibrinogen, ATPlite luminescence. P05107+P11215. actives 0.07% (n = 93,000);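 active means 10 µM primary screen giving 50% or more activity, confirmed by 40% or more on retest at that dose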
# CD11b adhes inh – inhibitors of human CD11b/CD18 binding to fibrinogen. P05107+P11215. K562 CD11b/CD18 adhesion to fibrinogen, ATPlite luminescence; Mn2+ added to activate the integrin. inhibition, % at 10 µM. actives 0.54% (n = 93,000). AID 1497;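 active means primary inhibition of 50% or more at 10 µM, then 40% or more on retest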
# CYP2C9 activ – activators of human CYP2C9; P11712; recombinant CYP2C9, luciferin-H conversion, luminescence; stronger effect = higher value; factor 1 = untreated enzyme, 0 = blocked; activation factor at 5 µM; actives 1.4% (n = 96,000);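 active means activation factor of 2 or more for CYP2C9 at a 5 µM dose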;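 further: 0 = sulfaphenazole-blocked wells and 1 = vehicle-only wells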
# Target sequence (P11712 whole entry, looked up): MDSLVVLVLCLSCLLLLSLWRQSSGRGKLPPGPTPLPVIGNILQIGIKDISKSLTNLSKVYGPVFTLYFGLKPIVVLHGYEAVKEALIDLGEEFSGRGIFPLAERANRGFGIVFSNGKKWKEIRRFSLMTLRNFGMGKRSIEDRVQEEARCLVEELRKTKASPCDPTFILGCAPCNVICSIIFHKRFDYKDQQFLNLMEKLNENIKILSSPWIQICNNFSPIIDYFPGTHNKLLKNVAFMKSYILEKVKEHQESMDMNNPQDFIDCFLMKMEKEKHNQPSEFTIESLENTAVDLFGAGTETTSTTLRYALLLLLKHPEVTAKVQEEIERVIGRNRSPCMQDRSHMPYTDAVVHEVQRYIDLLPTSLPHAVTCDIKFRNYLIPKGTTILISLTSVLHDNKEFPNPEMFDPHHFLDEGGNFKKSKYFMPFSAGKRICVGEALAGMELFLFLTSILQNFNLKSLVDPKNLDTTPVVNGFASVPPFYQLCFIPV
# CYP2C9 inh – blocks human cytochrome P450 2C9; P11712; CYP2C9 Supersomes, luciferin-H conversion, luminescence; inhibition, % at 5 µM; actives 20% (n = 96,000); AID 777;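 active means blocking of liver enzyme CYP2C9 beyond about 50% at 5 µM, limit read from the data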
# CYP2C19 inhib – human CYP2C19 inhibition. P33261. CYP2C19 Supersomes, luciferin-H EGE luminescence, 30 min. inhibition, % at 5 µM. actives 21% (n = 96,000). AID 778;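 active means CYP2C19 inhibition above a set limit at 5 µM in the primary screen, cut at about 50% in these data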;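 further: plate controls were negative control wells for no effect and 2.5 mM tranylcypromine positive control for full effect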
# CYP2C19 activ – increases human CYP2C19 enzyme activity. P33261. recombinant CYP2C19, luciferin-H EGE luminescence; stronger effect = higher value; 0 = fully inhibited enzyme, 1 = untreated enzyme. activation factor at 5 µM. 96,000 tested, under 10 active. AID 1025;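 active means activation factor of at least 2 at 5 µM in the primary screen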;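 further: 0 = wells with 2.5 mM tranylcypromine and 1 = vehicle-only wells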
# An asterisk follows results filed as active; nt = no result shown.
SMILES,Mac1 fbg enh,CD11b adhes inh,CYP2C9 activ,CYP2C9 inh,CYP2C19 inhib,CYP2C19 activ
CCOC(=O)C(NC(C)=O)C(OC(C)=O)c1cccc([N+](=O)[O-])c1 (stereo not drawn),nt,nt,1,0.0,5.0,0.9
Cc1nc2nc(C)c(CCC(=O)O)c(C)n2n1,-4.9,-17.9,1.1,-6.9,3.7,1
CCCN(CCC)S(=O)(=O)c1ccc(C(=O)Nc2nnc(CSC)o2)cc1,-4.1,-9.3,0.8,17.8,0.6,1
CC(Sc1ccccc1)C(=O)Nc1ccccc1C(=O)N1CCOCC1 (stereo not drawn),-2.5,-2.5,0.9,10.3,12.4,0.9
COc1ccc(OC)c(S(N)(=O)=O)c1,1.7,-9.8,1,1.5,12.8,0.9
O=C1NCCN1CCNS(=O)(=O)c1ccc2ccccc2c1,2.1,8.3,0.8,22.6,15.8,0.8
CCOC(=O)c1ccc(NC(=O)CSc2nc(SC)ns2)cc1,-14.0,88.0,0.4,60.0*,54.6*,0.5
Cc1ccccc1NC(=O)C1CCCN(S(=O)(=O)c2cnc[nH]2)C1 (stereo not drawn),-1.3,3.8,0.4,56.3*,63.5*,0.4
Cc1cccc(CSc2nnc(-c3cccs3)n2Cc2ccco2)c1,nt,nt,0.5,52.8*,68.8*,0.3
CCOC(=O)CN(Cc1sccc1C)C(=O)Nc1ccc(OCC)cc1,-0.8,9.0,nt,nt,nt,nt
CN(C)c1ccc(-c2ccccc2)nn1,-2.0,-32.3,0.8,18.6,57.7*,0.4
CCN(CC)S(=O)(=O)c1ccc2c(c1)c(=O)c(C(=O)NCCCN(C)c1ccccc1)cn2C,5.8,11.1,0.4,57.1*,10.5,0.9
Cc1ccc(S(=O)(=O)/N=C2/NC(=O)/C(=C\c3ccco3)S2)cc1,-10.7,41.5,0.6,43.1,18.7,0.8
COc1ccc2[nH]c(=O)c(CN(C(=O)NC3CCCCC3)C3CCCC3)cc2c1,-2.4,-8.2,0.7,31.0,17.6,0.8
COc1cc(Cl)c(S(=O)(=O)N2CCOCC2)cc1Cl,5.1,5.4,2.7*,-169.6,29.1,0.7
CC(C)[C@H](NC(=O)NCc1cccs1)C(=O)O,1.2,-7.9,1.1,-7.4,-0.7,1
Cc1ccc(C)c2[nH]c(=O)c(CN(Cc3ccco3)S(=O)(=O)c3ccc4c(c3)OCCO4)cc12,-2.2,8.3,0.3,67.4*,75.3*,0.2
COc1ccc(C(=O)OCCNC(=O)c2c(Cl)nc3ccccn23)cc1,-0.9,0.9,0.6,44.6,75.0*,0.3
CCOC(=O)N1CCN(c2nc(-c3ccc(Cl)cc3)cs2)CC1,-4.5,11.0,1,-1.1,17.2,0.8
O=C1CC(c2ccc(F)c(Br)c2)C2=C(CCCC2=O)N1 (stereo not drawn),nt,nt,0.7,28.8,68.7*,0.3
COC(=O)c1oc2ccc(Cl)cc2c1-n1cccc1,3.4,-24.4,0.3,71.7*,58.3*,0.4
Cc1ccc(Cn2ccc(NC(=O)c3c(-c4ccccc4Cl)noc3C)n2)cc1,0.8,2.4,0.5,51.5*,25.1,0.7
CCCCC1CC(CSc2ncn[nH]2)OC1=O (stereo not drawn),-1.5,-1.6,0.8,22.4,79.7*,0.2
O=C1CCCCCN1CSc1nc2ccccc2s1,-2.7,4.3,1.2,-15.8,33.5,0.7
N#Cc1c(SCC(=O)Nc2ccccc2)nsc1SCC(=O)Nc1ccccc1,30.8,8.4,nt,nt,nt,nt
SMILES,Mac1 fbg enh,CD11b adhes inh,CYP2C9 activ,CYP2C9 inh,CYP2C19 inhib,CYP2C19 activ
CN(C)C=NC(=O)c1ccc([N+](=O)[O-])c(CS(=O)(=O)c2ccc(Cl)cc2)c1,nt,nt,0.4,56.0*,75.1*,0.2
CCOC(=O)C1=C(SCC(=O)Nc2ccccc2)NC(=O)C(C#N)C12CCCCC2 (stereo not drawn),-2.9,3.0,0.2,84.8*,92.7*,0.1
CCn1c(SCC(=O)Nc2oc(-c3ccccc3)c(-c3ccccc3)c2C#N)nnc1-c1ccncc1,-2.3,14.4,0.2,78.2*,57.7*,0.4
Cc1ccc(CS(=O)(=O)CCC(=O)NCCCN2CCCC2)cc1,nt,nt,0.9,9.9,-9.4,1.1
CCOc1cc(C2C(C(=O)N3CCCCC3)=C(C)NC3=C2C(=O)CCC3)cc(Br)c1O (stereo not drawn),-5.6,28.0,1,-1.8,5.8,0.9
CC(C)(C)c1cc(-c2ccco2)c(C#N)c(SCC#N)n1,nt,nt,0.1,94.6*,40.5,0.6
O=C(Nc1ccc(Cl)c(-c2nc3ccccc3[nH]2)c1)c1cccnc1,0.9,-15.3,0.2,83.3*,59.8*,0.4
CCn1c(SCC(=O)Nc2oc(-c3ccccc3)c(-c3ccccc3)c2C#N)nnc1-c1ccco1,1.7,23.3,0,96.5*,94.4*,0.1
O=C(CCNC(=O)c1ccccc1)OCN1C(=O)c2ccccc2C1=O,nt,nt,1.1,-5.3,-0.7,1
CCC(=O)N/N=C(\C)CC(=O)Nc1ccc2ccccc2c1,0.1,11.4,1.1,-10.2,7.2,0.9
CCOc1ccccc1N1Cc2cc(C)c(C)cc2C1,46.2,-4.9,0.8,22.9,54.4*,0.5
CCOC(=O)CC1C(=O)NCCN1Cc1cccc(OC)c1 (stereo not drawn),-3.5,-8.4,0.2,75.4*,34.9,0.7
CC(C)(C)NC(=O)NC(=O)CSc1nnc(-c2ccccc2F)n1N,-1.5,-4.5,0.9,6.2,3.1,1
Cc1cc(C)c2oc(-c3ccc(C)c(NC(=S)NC(=O)/C=C/c4ccco4)c3)nc2c1,31.2,-9.7,0.5,45.1,97.1*,0
CC(C)NC(=O)c1ccc(COCC(F)(F)C(F)F)cc1,-1.2,4.1,1.2,-23.4,83.5*,0.2
CCCNS(=O)(=O)c1ccc(CCC(=O)Nc2ccc3c(c2)OCO3)cc1,-0.4,-4.9,0.2,81.8*,94.8*,0.1
C/C(N)=C(/C#N)C(=O)COC(=O)C(NS(=O)(=O)c1ccc(Cl)cc1)C(C)O (stereo not drawn),0.8,-15.7,0.8,15.9,13.9,0.9
Cc1cc(C)nc(Nc2nc(=O)c3ccccc3s2)n1,-1.1,-16.4,0.9,10.7,0.2,1
Cc1cc(C)cc(OCC(=O)NC2=NCCS2)c1,5.1,-8.4,2.3*,-129.9,28.1,0.7
O=C(Nc1ccc(F)cc1)N1CCN(C/C=C/c2ccccc2)CC1,-3.8,-1.8,0.5,50.6*,42.0,0.6
O=C(CCS(=O)(=O)c1cccc2nsnc12)NCc1ccccc1Cl,-5.9,6.4,1,-4.5,34.6,0.7
CCCn1c(C(O)c2ccc3c(c2)OCO3)nc2ccccc21 (stereo not drawn),-2.9,-3.8,0.4,60.3*,98.3*,0
O=C(CSc1nnc(-c2ccncc2)n1-c1ccccc1)N1CCN(c2ccc(Cl)cc2)CC1,-2.3,-9.6,0.7,26.7,15.4,0.8
CCOC(=O)CCC(=O)N1CCOCCN(C(=O)CCC(=O)OCC)CCOCC1,1.9,8.5,0.9,9.3,5.4,0.9
O=C(Nc1cccc(Cl)c1)c1ccc(F)c(S(=O)(=O)NCc2cccs2)c1,-9.9,103.7,nt,nt,nt,nt
Cc1ccc(CNC(=O)CSc2c3c(nc4ccc(Cl)cc24)CCCC3)o1,-1.4,-33.4,0.4,61.0*,35.5,0.6
